Assay results as given in PubChem BioAssay (NCATS).
Results filed as inconclusive are left out. Activity calls are given as the source filed them. Calls follow the shape of the dose curve; as a rule, active = well fitted curve in the direction sought with a large enough effect; inconclusive = small, poorly fitted or top-dose-only effect, or another doubt; inactive = no such curve, though single readings can be large; an effect the other way counts as inactive or inconclusive.

Tests used:
[1] = qHTS of pediatric cancer cell lines to identify multiple opportunities for drug repurposing: Primary screen for NB1643 cells (AID 1347099); also: nearly all actives have a fitted effect of over 50% in size; also: potency is read from the fitted curve at half-maximal effect
How it was run: (§1)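 Cells plated at 500-1,000/well in growth medium, compounds added after 5 h. MIPE tested at 11 points (from 0.78 nM), NPC at 8 points (from 0.59 nM). CellTiter-Glo luminescence after 48 h; concentration-response curves from primary screen.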

[2] = qHTS of pediatric cancer cell lines to identify multiple opportunities for drug repurposing: Primary screen for LAN-5 cells (AID 1347100); also: potency is read from the fitted curve at half-maximal effect
How it was run: (§2)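 Cells (500-1,000/well) rested 5 h, then received compounds for 48 h; metabolically active cells were measured by CellTiter-Glo luminescence. Final concentrations spanned up to 46 µM (MIPE, 11-point) or 0.59 nM-46 µM (NPC, 8-point) in primary screens, 11-point in follow-ups.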

[3] = qHTS of pediatric cancer cell lines to identify multiple opportunities for drug repurposing: Primary screen for Rh18 cells (AID 1347102); also: nearly all actives have a fitted effect of over 65% in size; also: potency is read from the fitted curve at half-maximal effect
How it was run: as §2

[4] = qHTS of pediatric cancer cell lines to identify multiple opportunities for drug repurposing: Primary screen for OHS-50 cells (AID 1347103); also: nearly all actives have a fitted effect of over 40% in size; also: potency is read from the fitted curve at half-maximal effect
How it was run: as §2

[5] = qHTS of pediatric cancer cell lines to identify multiple opportunities for drug repurposing: Primary screen for MG 63 (6-TG R) cells (AID 1347105); also: nearly all actives have a fitted effect of over 50% in size; also: potency is read from the fitted curve at half-maximal effect
How it was run: as §1

[6] = qHTS of pediatric cancer cell lines to identify multiple opportunities for drug repurposing: Primary screen for control Hh wild type fibroblast cells (AID 1347106);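 also: series mostly up to about 46 µM; a drop in luminescence marks cytotoxicity and a rise apparent proliferation; nearly all actives have a fitted effect of over 55% in size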
How it was run: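 Viability after 48 h compound treatment at 37C, 500-1,000 cells/well, read as ATP luminescence with CellTiter-Glo. Primary screens used 11-point (MIPE, 0.78 nM-46 µM) or 8-point (NPC, 0.59 nM-46 µM) final concentrations; follow-up screens used 11-point dilutions.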

[7] = qHTS of pediatric cancer cell lines to identify multiple opportunities for drug repurposing: Primary screen for Rh30 cells (AID 1347107); also: nearly all actives have a fitted effect of over 75% in size; also: potency is read from the fitted curve at half-maximal effect
How it was run: as §2

[8] = qHTS of pediatric cancer cell lines to identify multiple opportunities for drug repurposing: Primary screen for Rh41 cells (AID 1347108); also: nearly all actives have a fitted effect of over 70% in size; also: potency is read from the fitted curve at half-maximal effect
How it was run: as §1

[9] = qHTS of pediatric cancer cell lines to identify multiple opportunities for drug repurposing: Primary screen for BT-12 cells (AID 1347101); also: potency is read from the fitted curve at half-maximal effect; nearly all actives have a fitted effect of over 25% in size
How it was run: as §2

[10] = qHTS of pediatric cancer cell lines to identify multiple opportunities for drug repurposing: Primary screen for RD cells (AID 1347104); also: nearly all actives have a fitted effect of over 55% in size; also: potency is read from the fitted curve at half-maximal effect
How it was run: as §1

[11] = qHTS of pediatric cancer cell lines to identify multiple opportunities for drug repurposing: Confirmatory screen for NB1643 cells (AID 1347109); also: nearly all actives have a fitted effect of over 45% in size; also: potency is read from the fitted curve at half-maximal effect
How it was run: as §2

[12] = qHTS of pediatric cancer cell lines to identify multiple opportunities for drug repurposing: Confirmatory screen for A673 cells (AID 1347110);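 also: cells exposed to compound for 48 h before the viability read; nearly all actives have a fitted effect of over 65% in size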; also: potency is read from the fitted curve at half-maximal effect
How it was run: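 Concentration-response curves came straight from titrations: 11 points (0.78 nM to 46 µM) for MIPE and several concentrations (0.59 nM to 46 µM) for NPC in primary, 11 points in follow-up. Readout: ATP luminescence at 48 h.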

[13] = qHTS of pediatric cancer cell lines to identify multiple opportunities for drug repurposing: Confirmatory screen for SK-N-MC cells (AID 1347111);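 also: cells exposed to compound for 48 h before the readout; nearly all actives have a fitted effect of over 70% in size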; also: potency is read from the fitted curve at half-maximal effect
How it was run: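 Seed 500-1,000 cells/well; rest 5 h at 37 degrees C. Pin-transfer compounds, 11-point titration. Incubate 48 h. Add CellTiter-Glo, 15 min RT, read luminescence.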

[14] = qHTS of pediatric cancer cell lines to identify multiple opportunities for drug repurposing: Confirmatory screen for BT-12 cells (AID 1347112); also: nearly all actives have a fitted effect of over 55% in size; also: potency is read from the fitted curve at half-maximal effect
How it was run: as §2

[15] = qHTS of pediatric cancer cell lines to identify multiple opportunities for drug repurposing: Confirmatory screen for LAN-5 cells (AID 1347113); also: nearly all actives have a fitted effect of over 65% in size; also: potency is read from the fitted curve at half-maximal effect
How it was run: as §2

[16] = qHTS of pediatric cancer cell lines to identify multiple opportunities for drug repurposing: Confirmatory screen for DAOY cells (AID 1347114); also: nearly all actives have a fitted effect of over 65% in size; also: potency is read from the fitted curve at half-maximal effect
How it was run: (§3)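 Viability measured as metabolically active cells via CellTiter-Glo luminescence following 48 hours of compound exposure, 11-point dilutions in confirmatory testing. 500-1,000 cells/well plated 5 hours before dosing; controls were DMSO and 2.3 µM bortezomib.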

[17] = qHTS of pediatric cancer cell lines to identify multiple opportunities for drug repurposing: Confirmatory screen for NB-EBc1 cells (AID 1347115);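 also: cells exposed to compound for 48 h before the viability read; nearly all actives have a fitted effect of over 45% in size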; also: potency is read from the fitted curve at half-maximal effect
How it was run: as §2

[18] = qHTS of pediatric cancer cell lines to identify multiple opportunities for drug repurposing: Confirmatory screen for SJ-GBM2 cells (AID 1347116); also: nearly all actives have a fitted effect of over 60% in size; also: potency is read from the fitted curve at half-maximal effect
How it was run: as §3

[19] = qHTS of pediatric cancer cell lines to identify multiple opportunities for drug repurposing: Confirmatory screen for BT-37 cells (AID 1347117); also: nearly all actives have a fitted effect of over 55% in size; also: potency is read from the fitted curve at half-maximal effect
How it was run: as §2

[20] = qHTS of pediatric cancer cell lines to identify multiple opportunities for drug repurposing: Confirmatory screen for TC32 cells (AID 1347118); also: potency is read from the fitted curve at half-maximal effect
How it was run: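 Luminescent ATP read-out (CellTiter-Glo) of metabolically active TC32 cells after 48 h exposure. Concentration-response curves came from 11-point (MIPE, 0.78 nM–46 µM) or 8-point (NPC, 0.59 nM–46 µM) primary titrations; follow-up used 11 points.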

Measured: Potency

CCC(=C(CC)c1ccc(O)cc1)c1ccc(O)cc1
active: [1] 9.35 µM | [2] 16.6 µM | [4] 30.6 µM | [5] 18.7 µM
inactive: [3] | [6] | [7] | [8]

CN[C@@H]1CN(c2ccc3c(=O)c(C(=O)O)cn(-c4nccs4)c3n2)C[C@@H]1OC
active: [1] 1.62 µM | [2] 1.02 µM | [9] 9.43 µM | [4] 16.8 µM | [10] 14.4 µM | [11] 1.82 µM | [12] 1.29 µM | [13] 1.44 µM | [14] 9.1 µM | [15] 1.82 µM | [16] 11.5 µM | [17] 811 nM | [18] 10.2 µM | [19] 2.57 µM | [20] 1.15 µM

Cc1nc2c([nH]1)CCN(C(=O)c1ccc(NC(=O)c3ccccc3-c3ccccc3)cc1)c1ccccc1-2
inactive: [1] | [2] | [3] | [10] | [5] | [6] | [7] | [8]

C[C@H]1[C@H](O)O[C@@H]2O[C@@]3(C)CC[C@@H]4[C@H](C)CC[C@@H]1[C@@]24OO3
inactive: [7] | [8]
active: [1] 5.9 µM | [2] 6.62 µM | [4] 1.37 µM | [10] 1.87 µM | [5] 23.5 µM

O[C@@H](COc1cccc2ncccc12)CN1CCN(C2c3ccccc3[C@@H]3[C@H](c4ccccc42)C3(F)F)CC1 (stereo not given in full)
active: [1] 3.32 µM | [2] 4.73 µM | [4] 15.5 µM | [10] 18.7 µM | [5] 29.6 µM | [7] 16.6 µM | [8] 18.7 µM
inactive: [6]

COC(=O)[C@H](c1ccccc1Cl)N1CCc2sccc2C1
active: [1] 20.9 µM
not listed: [4] | [9] | [10]
inactive: all other assays above

OC[C@H]1O[C@@H](OCCc2ccc(O)cc2)[C@H](O)[C@@H](O)[C@H]1O
inactive: [1] | [2] | [3] | [4] | [5] | [7]

Cc1ccc(S(=O)(=O)OCC(=O)Nc2ccc(C(=O)O)c(O)c2)cc1
inactive: [3] | [5] | [6]
active: [1] 18.7 µM | [2] 2.35 µM

Nc1nc(Cl)nc2c1ncn2[C@@H]1O[C@H](CO)[C@@H](O)[C@H]1F
active: [1] 3.72 µM | [2] 0.0372 µM | [5] 1.18 µM
inactive: [3] | [6] | [7]

CCc1cc(-c2n[nH]c(C)c2-c2ccc3c(c2)OCCO3)c(O)cc1O
active: [1] 10.5 µM | [2] 5.9 µM | [3] 6.62 µM | [4] 9.68 µM
inactive: [7]

O=C1C(c2c(O)[nH]c3ccccc23)=Nc2ccccc21
inactive: [1] | [2] | [3] | [4] | [8]

CCc1cccc(CC)c1NC(=O)N1Cc2[nH]nc(NC(=O)c3ccc(N4CCN(C)CC4)cc3)c2C1
inactive: [1] | [7]
active: [2] 0.296 µM | [3] 8.33 µM | [5] 14.8 µM
